Screening results as filed in PubChem.
FUS suppressor: qHTS for Suppressors of FUS Proteinopathy: Primary screen using FUS-linked yeast assay; S. cerevisiae FUS-expressing, growth rescue, OD600, 24 h; Potency, µM (doses to about 76.6 µM), actives largely listed as activators; 390,000 tested, 0.24% active; AID 1347120, 2019;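 note: potency is the fitted concentration of half-maximal effect; plate controls were DMSO vehicle for no effect and reference control for full effect; nearly all actives have a fitted effect of over 55% in size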
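Compound concentration series was pinned onto galactose-induced FUS-expressing yeast seeded at OD 0.005. Plates sat 24hr at 30C; absorbance at 600 nm gave growth. DMSO served as background control.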
aSyn rescue: qHTS of alpha-syn Inhibitors. Potency, µM (titrated, usually from 46.1 µM), for inactives: top-dose growth rescue (activation), hits mostly activators. 370,000 tested, 0.14% active. AID 652106, 2013. Yeast expressing alpha-synuclein, growth rescue, BacTiter-Glo, 24 h; note: potency is the fitted concentration of half-maximal effect; % of control where 0% means no effect; nearly all actives have a fitted effect of over 65% in size
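Galactose-induced alpha-syn yeast (OD600=0.02, raffinose-pregrown) + pinned cpd, 24 hr, 30 deg C; growth by BacTiter-Glo luminescence. Growth restoration scores as activation.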
Abeta rescue: qHTS for compounds that reverse cellular toxicity of Amyloid beta (A-beta) peptide in yeast: Primary Screen; yeast expressing A-beta42, growth rescue, OD600, 48 h; response scale: 0% DMSO, 100% iron-clioquinol control; Potency, µM (titrated, usually from 46.1 µM), hits mostly activators; 410,000 tested, 0.063% active; AID 1347071, 2019; note: potency is the fitted concentration of half-maximal effect; nearly all actives have a fitted effect of over 55% in size
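Growth rescue measured by 600 nm absorbance after 48 h yeast culture at 30 C with compound. Values normalized between DMSO and an equimolar ferric chloride plus clioquinol control.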
TDP-43 yeast inh: qHTS of TDP-43 Inhibitors; TDP-43 expressing yeast growth rescue, BacTiter-Glo, 24 h; Potency, µM (doses to about 46.1 µM), for inactives: top-dose growth rescue (activation), usual class: activators; 410,000 tested, 1.8% active; AID 652104, 2013; note: potency is the fitted concentration of half-maximal effect; % of control where 0% means no effect; nearly all actives have a fitted effect of over 50% in size
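Yeast expressing TDP-43 (pregrown in raffinose, seeded at OD600=0.02 in galactose medium) exposed to compounds 24 hr at 30 deg C. Growth read by BacTiter-Glo luminescence; rescue of toxicity appears as increased signal.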
LDHA block: qHTS assay for inhibitors of human lactate dehydrogenase; 480,000 tested, 0.15% active; L-lactate dehydrogenase A chain (Homo sapiens), P00338; AID 1347041, 2019; activity change, % (values are at about 110 or 230 µM); purified LDHA, NADH/diaphorase-resazurin fluorescence; hits give low values; in the data active = activity change below about -30%; inconclusive = mostly about -25% to -30%;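 note: plate controls were DMSO wells for no effect and wells without enzyme for full effect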
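Human LDH5 (2 nM) was incubated with 0.06 mM NADH and 0.2 mM pyruvate for 5 min at room temperature in Tris pH 7.4. Remaining NADH was coupled through diaphorase/resazurin, and resorufin fluorescence was read at 0 and 20 min.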
PTHR1 agonist: qHTS for PTHR1 Agonists: Primary Screen | 410,000 tested, 0.075% active | Potency, µM (highest dose often 115 µM), inactives show at the top dose activation, usual class: activators | Parathyroid hormone/parathyroid hormone-related peptide receptor (Homo sapiens), Q03431 | HEK293 GP2 PTHR1 cells, GloSensor cAMP luminescence, 1 h; note: potency is the fitted concentration of half-maximal effect; nearly all actives have a fitted effect of over 55% in size
Target sequence (Q03431 whole entry, looked up): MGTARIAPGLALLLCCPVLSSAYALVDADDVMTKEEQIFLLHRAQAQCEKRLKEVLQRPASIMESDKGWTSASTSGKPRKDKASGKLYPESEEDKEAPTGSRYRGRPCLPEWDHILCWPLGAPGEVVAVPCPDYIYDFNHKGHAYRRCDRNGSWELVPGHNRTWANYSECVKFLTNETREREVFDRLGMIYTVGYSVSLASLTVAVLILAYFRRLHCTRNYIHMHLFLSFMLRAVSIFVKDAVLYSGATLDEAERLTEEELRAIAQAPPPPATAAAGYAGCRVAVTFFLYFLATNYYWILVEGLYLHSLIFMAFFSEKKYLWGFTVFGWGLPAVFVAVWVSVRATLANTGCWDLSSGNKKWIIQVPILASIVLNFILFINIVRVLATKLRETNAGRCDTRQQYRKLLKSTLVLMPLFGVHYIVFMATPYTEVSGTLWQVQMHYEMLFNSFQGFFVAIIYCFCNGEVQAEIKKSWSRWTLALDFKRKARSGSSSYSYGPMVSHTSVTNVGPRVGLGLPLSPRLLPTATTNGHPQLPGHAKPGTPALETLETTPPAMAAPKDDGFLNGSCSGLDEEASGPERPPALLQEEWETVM
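HEK-293-derived GP2 cells expressing PTHR1 and a GloSensor cAMP reporter, 3,000/well, plated overnight, given luciferin plus IBMX (each 0.5 mM as added) for 1 h at 37 °C, then compound for 1 h at 37 °C. Luminescence was read after 15 min at room temperature.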
* = called active by the depositor; i = inactive; ? = inconclusive; . = no result shown; [ ] = another dose, or the depositor's remark. A selection: hits, their analogues and other compounds. The true share with any hit is near 1.9%. Unless noted, calls come from the whole dose curve; as a rule, active = well fitted curve in the direction sought with a large enough effect; inconclusive = small, poorly fitted or top-dose-only effect, or another doubt; inactive = no such curve, though single readings can be large; an effect the other way counts as inactive or inconclusive.

SMILES	FUS suppressor	aSyn rescue	Abeta rescue	TDP-43 yeast inh	LDHA block	PTHR1 agonist
Oc1sc(C=Nc2ccccc2)c2ccccc12	i	6%	i	?	2	-10%[57.5 µM]
Cc1cc(N/N=C\c2ccccc2)nc(-c2ccccc2O)n1	i	-10%	i	26%	-1	i
O=C(Nc1cccc(F)c1)c1cccnc1NCCc1ccccc1	i	-1%	i	33%	-3	-2%
CC(=O)c1ccc(NC(=O)c2ccc([N+](=O)[O-])o2)cc1	i	-53%	i	16µM*	8	-20%
CC(Oc1ccccc1)C(=O)NNC(=O)c1ccccn1 (stereo not given)	.	22%	?	?	8	9%
CCC(C)[C@H](NC(=O)NCCc1ccc(Cl)cc1)C(=O)O (stereo not given in full)	.	.	.	.	-4	.
CCc1ccc2c(CN(C)CCOc3ccc(F)cc3)cc(=O)oc2c1	.	.	.	.	-2	.
CCOc1ccccc1NC(=S)NC(=O)c1ccco1	i	-5%	?	14µM*	-14	i
CSc1ccc(S(=O)(=O)NCc2ccccc2C)cc1	i	6%	i	14µM*	-3	-30%
COc1ccc(C=C(C(C)=O)C(=O)c2ccccc2)cc1	i	?	i	20µM*	5	-51%
Nc1ccc2oc(-c3ccccc3)cc2c1	.	.	.	.	10	.
COc1ccc(NC(=O)c2cn(-c3ccccc3)nc2-c2cc3ccccc3o2)cc1	i	6%	i	4%	-2	i
O=C(CSc1cccc[n+]1[O-])C12CC3CC(CC(C3)C1)C2	i	7%	?	14µM*	-9	-1%
O=C(CSCc1ccc(F)cc1)Nc1nc2c(s1)CCCC2	i	12%	i	14µM*	-2	i
Cc1ccc(C(=O)Nc2nc3nc(C)cc(=O)n3[nH]2)cc1	i	.	i	12%	-70*	2%
CC(C(=O)N1CCCc2ccccc21)N1CCN(c2ccccn2)CC1 (stereo not given)	i	6%	i	1%	-38*	i
OCc1cn(-c2ccccc2)nc1-c1cc2ccccc2o1	i	7%	i	16µM*	0	-29%
Cc1ccccc1NC(=O)c1ccc(-c2ccc(Cl)cc2Cl)o1	i	1%	?	20µM*	3	-8%
Cc1ccc(Cl)cc1NC(=O)COC(=O)C1CCCC1	i	-5%	5.6µM*	19%	-4	i
O=c1c2cnc3ncnn3c2ccn1-c1cc(Cl)ccc1Cl	.	.	.	.	-2	.
CN(C(=O)c1ccc(NC(=O)Cc2cccc(NC(=O)C3CCCN(C(=O)C4CCCCC4)C3)c2)cc1)C1CCCC1 (stereo not given)	28µM*	-2%	i	10%	-10	i
Cc1ccccc1CS(=O)(=O)c1ncc(Cl)c(C(=O)Nc2nnc(C(C)C)s2)n1	i	.	i	11µM*	2	-96%
Clc1ccccc1-c1cnc2sc(NCc3ccc4c(c3)OCO4)nn12	i	7%	i	4µM*	-5	-21%
Cc1nc2c(Br)c(C)nn2c2c1CCC2	i	0%	i	11µM*	1	i
S=c1[nH]nc(-c2ccccc2)n1/N=C/C=C/c1ccco1	.	2%	i	19%	-2	-4%
SMILES	FUS suppressor	aSyn rescue	Abeta rescue	TDP-43 yeast inh	LDHA block	PTHR1 agonist
COC(=O)c1ccc(/C=C/C(=O)NCCC(c2ccccc2)c2ccccc2)cc1	.	.	.	.	10	.
CCc1ccc(CNC(=O)c2cc3c(C)nc4ccccc4c3o2)cc1	?	26%	i	20µM*	3	-37%
CC(C)(C)c1ccc(C(=O)N2CCC2(C)C(=O)Nc2cccc3ncccc23)cc1 (stereo not given)	i	11%	i	25µM*	-8	-50%
CCCC(CCC)c1nc2ccncc2[nH]1	i	-5%	i	-15%	-18	-15%
COc1ccc(/C=C/c2nn3c(-c4ccc5c(c4)OCO5)nnc3s2)cc1	.	.	.	.	5	.
Cc1ccc(C)c(N2CCN(C(=O)CN3CCSc4ccccc43)CC2)c1	i	?	?	25µM*	-8	i
CCCOc1c(Br)cc(/C=C/C(=O)c2ccc(O)c(OC)c2)cc1OC	.	.	.	.	-6	.
Cc1ccc(-c2ccc(CN3C(CC(C)C)C(=O)N(Cc4cn(CCC5OCCO5)nn4)CCS3(=O)=O)cc2)cc1 (stereo not given)	?	18%	i	35µM*	-1	i
COc1ccc(N2CCN(C(=O)CSc3c4c(nc5ccc(Cl)cc35)CCCC4)CC2)cc1	?	.	i	32µM*	8	-88%
O=C1OCCN1C(=O)[C@H]1[C@H](c2ccc(F)cc2)C(c2ccc(F)cc2)=NN1c1ccc(Br)cc1	?	?	i	-1%	1	-11%
COc1ccccc1-c1sc2cc3c(cc2c1C#CCO)OCO3	?	0%	i	22µM*	2	-6%
COc1cc(C(O)c2nc(-c3cccc(C(F)(F)F)c3)cs2)ccc1F (stereo not given)	i	-38%	i	-71%	3	i
Cc1ccc(C)c(OCCn2c(C3CC(=O)N(Cc4ccc(F)cc4)C3)nc3ccccc32)c1 (stereo not given)	?	.	i	35µM*	2	-2%
COc1ccccc1-c1nc(SCC(=O)Nc2ccccc2)n2[nH]c(=O)cc2n1	.	.	.	.	-1	.
C=CCNC(=S)NN=C1CCCCCCC1	i	-8%	8.9µM*	-3%	-6	-4%
COC(=O)c1ccc(C2C(c3ccccc3)=C(O)C(=O)N2Cc2ccc(F)cc2)cc1 (stereo not given)	.	.	.	.	4	.
O=C(N/N=C/c1ccsc1)c1cccc(C(F)(F)F)c1	.	.	.	.	3	.
CC1CCCN(CC(=O)N2c3ccccc3Sc3ccccc32)C1 (stereo not given)	i	11%	22µM*	1%	1	21%
Cc1cccc(N=c2c([N+](=O)[O-])nn(-c3ccc(Cl)cc3)n2O)c1	i	1%	i	?	-5	-3%
CN(Cc1ccsc1)C(=O)CSc1nnc(COc2ccccc2Cl)n1C	.	.	.	.	-2	.
COc1ccc2cnn(CC(=O)Nc3cccc(Cl)c3Cl)c(=O)c2c1OC	.	.	.	.	16	.
Cc1cc(=O)n(Cc2ccccc2)c2ccccc12	i	3%	i	25%	-2	-11%
Cc1ccc(-c2cc(C(=O)N3CCN(c4cccc(C(F)(F)F)c4)CC3)c3ccccc3n2)s1	.	.	.	.	13	.
COc1ccccc1N1CCN(c2cc(C)nc3nncn23)CC1	i	.	i	3%	-2	-12%
